Experimental data from PubChem BioAssay (NCI).
About 79,000 compounds went through this panel and 15% of them were active in at least one assay; those are over-represented in the sample as a whole. Rule as the data show it: active = growth inhibition above about 70%; inactive = the rest.

Legend:
[1] = NCI Yeast Anticancer Drug Screen. Data for the wt1 strain (AID 149);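 also: 0% = growth of vehicle-treated wt1 cultures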; settings: S. cerevisiae wt1 strain (SPY 50644) growth inhibition, active compounds read high
How it was run: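 Readout: yeast growth inhibition, normalised to vehicle controls, in the wt1 strain exposed to test compounds.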

[2] = NCI Yeast Anticancer Drug Screen. Data for the rad50EPP+ strain (AID 151);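 also: 0% = growth of vehicle-treated control cultures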; settings: S. cerevisiae rad50 mutant strain, active compounds read high
How it was run: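 Yeast strain carrying rad50 alteration (rad50EPP+) exposed to compounds; growth inhibition measured relative to vehicle-treated controls.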

[3] = NCI Yeast Anticancer Drug Screen. Data for the mgt1 strain (AID 153); settings: S. cerevisiae mgt1 mutant growth inhibition, active compounds read high
How it was run: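 Yeast mgt1 strain (DNA repair/cell-cycle alteration panel) exposed to compounds; growth inhibition measured relative to vehicle-treated controls.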

[4] = NCI Yeast Anticancer Drug Screen. Data for the rad50 strain (AID 155);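 also: 0% = growth of vehicle-only cultures of the same strain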; settings: S. cerevisiae rad50 strain growth inhibition, active compounds read high
How it was run: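 Compounds were tested on a yeast strain with an engineered DNA damage repair alteration; the reported value is growth inhibition normalised to vehicle treatment.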

[5] = NCI Yeast Anticancer Drug Screen. Data for the mec2-1 strain (AID 157); settings: S. cerevisiae mec2-1 strain, active compounds read high
How it was run: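 mec2-1 yeast strain, carrying an alteration in DNA damage repair or cell cycle control, was exposed to compounds; growth inhibition was measured relative to vehicle-treated controls.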

[6] = NCI Yeast Anticancer Drug Screen. Data for the rad14 strain (AID 159);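 also: 0% = growth of vehicle-treated control cultures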; settings: S. cerevisiae rad14 strain growth inhibition, active compounds read high
How it was run: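 Compound-treated yeast with a defined DNA-repair lesion; growth inhibition normalised to vehicle-treated cultures.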

[7] = NCI Yeast Anticancer Drug Screen. Data for the sgs1 mgt1 strain (AID 161);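 also: 0% = growth of cultures given vehicle only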; settings: S. cerevisiae sgs1 mgt1 strain, active compounds read high
How it was run: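 Growth of a repair-deficient yeast mutant was monitored after compound treatment and expressed as inhibition relative to vehicle-treated cultures.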

[8] = NCI Yeast Anticancer Drug Screen. Data for the CLN2oe strain (AID 163);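 also: 0% = growth of vehicle-only control cultures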; settings: S. cerevisiae CLN2oe strain, active compounds read high
How it was run: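 Yeast cells carrying a defined cell-cycle control alteration were exposed to test compounds. Growth inhibition was scored against vehicle-treated control cultures.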

[9] = NCI Yeast Anticancer Drug Screen. Data for the cln2 rad14 strain (AID 165);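 also: 0% = growth equal to vehicle treated cultures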; settings: S. cerevisiae cln2 rad14 strain, active compounds read high
How it was run: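 Yeast carrying cln2 and rad14 alterations (cell cycle control and DNA damage repair) were exposed to compounds. Growth inhibition was measured against vehicle-treated controls.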

[10] = NCI Yeast Anticancer Drug Screen. Data for the bub3 strain (AID 167); settings: S. cerevisiae bub3 mutant strain, active compounds read high
How it was run: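 Growth of a checkpoint-deficient yeast mutant is measured after compound exposure. Values represent inhibition relative to vehicle.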

[11] = NCI Yeast Anticancer Drug Screen. Data for the wt2 strain (AID 169);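 also: 0% = growth of vehicle-treated yeast cultures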; settings: S. cerevisiae wt2 strain growth inhibition, active compounds read high
How it was run: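 Yeast cells were exposed to test compounds, and growth inhibition was measured relative to vehicle-treated controls.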

[12] = NCI Yeast Anticancer Drug Screen. Data for the mlh1 strain (AID 171);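 also: 0% = growth of vehicle-treated control cultures of the same strain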; settings: S. cerevisiae mlh1 strain growth inhibition, active compounds read high
How it was run: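 Yeast carrying a defined genetic alteration in DNA damage repair or cell cycle control were exposed to test compounds. Growth inhibition was measured relative to vehicle-treated controls.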

[13] = NCI Yeast Anticancer Drug Screen. Data for the sgs1 strain (AID 173);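 also: 0% = growth of vehicle-only control cultures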; settings: S. cerevisiae sgs1 mutant, active compounds read high
How it was run: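 Yeast mutant strains carrying defined defects in DNA damage repair or cell cycle control were exposed to test compounds. Growth inhibition was scored against vehicle-treated controls.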

[14] = NCI Yeast Anticancer Drug Screen. Data for the mlh1 rad18 strain (AID 175); settings: S. cerevisiae mlh1 rad18 strain growth inhibition, active compounds read high
How it was run: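 Growth inhibition of the yeast strain was measured after compound exposure and expressed relative to vehicle-treated controls. The strain carries defined defects in DNA damage repair.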

[15] = NCI Yeast Anticancer Drug Screen. Data for the rad18 strain (AID 177); settings: S. cerevisiae rad18 mutant growth inhibition, active compounds read high
How it was run: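 Yeast carrying a defined DNA damage repair alteration were exposed to compounds. Growth inhibition was expressed relative to vehicle-treated controls.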

[16] = at 5.0 µM (retest, dose inferred, filed as 0.5)
[17] = at 50.0 µM (retest, dose inferred, filed as 5.0)

Measured: growth inhibition

COc1cc(NCCCCCNC(C)C)c2ncccc2c1Cl
inactive: [1]; at 1.2 µM -2% | [1]; at 3.7 µM 3% | [1]; at 11.0 µM 1% | [1]; at 33.0 µM 2% | [1]; at 100.0 µM -8% | [2]; at 1.2 µM 1% | [2]; at 3.7 µM -1% | [2]; at 11.0 µM 1% | [2]; at 33.0 µM 9% | [2]; at 100.0 µM 13% | [3]; at 1.2 µM -5% | [3]; at 3.7 µM -3% | [3]; at 11.0 µM 1% | [3]; at 33.0 µM 3% | [3]; at 100.0 µM 33% | [4]; at 1.2 µM -1% | [4]; at 3.7 µM 2% | [4]; [16] 8% | [4]; at 11.0 µM 4% | [4]; at 33.0 µM 7% | [4]; [17] 12% | [4]; at 50.0 µM 49.7% | [4]; at 100.0 µM 24% | [5]; at 1.2 µM -1% | [5]; at 3.7 µM 2% | [5]; [16] -3% | [5]; at 11.0 µM 3% | [5]; at 33.0 µM 4% | [5]; [17] 13% | [5]; at 50.0 µM 6.65% | [5]; at 100.0 µM 10% | [6]; at 1.2 µM 0% | [6]; at 3.7 µM 5% | [6]; at 11.0 µM 15% | [6]; at 33.0 µM 24% | [6]; at 100.0 µM 24% | [7]; [16] 5% | [7]; [17] 28% | [7]; at 50.0 µM 52.5% | [8]; at 1.2 µM 0% | [8]; at 3.7 µM -6% | [8]; at 11.0 µM 6% | [8]; at 33.0 µM 14% | [8]; at 100.0 µM 36% | [9]; [16] 8% | [9]; [17] 41% | [9]; at 50.0 µM 26.8% | [10]; at 1.2 µM -2% | [10]; at 3.7 µM -1% | [10]; [16] 6% | [10]; at 11.0 µM 3% | [10]; at 33.0 µM 11% | [10]; [17] 38% | [10]; at 50.0 µM 36.5% | [10]; at 100.0 µM 25% | [11]; at 1.2 µM -2% | [11]; at 3.7 µM -1% | [11]; at 11.0 µM 0% | [11]; at 33.0 µM 7% | [11]; at 100.0 µM 6% | [12]; at 1.2 µM -1% | [12]; at 3.7 µM -1% | [12]; at 11.0 µM 1% | [12]; at 33.0 µM 7% | [12]; at 100.0 µM 15% | [13]; at 1.2 µM -1% | [13]; at 3.7 µM -2% | [13]; at 11.0 µM 3% | [13]; at 33.0 µM 13% | [13]; at 100.0 µM 23% | [14]; [16] 5% | [14]; [17] 38% | [14]; at 50.0 µM 56.8% | [15]; at 1.2 µM -1% | [15]; at 3.7 µM -4% | [15]; at 11.0 µM -1% | [15]; at 33.0 µM 5% | [15]; at 100.0 µM 13%

O=C(Cc1ccccc1F)NC1=C(Cl)C(=O)c2ccccc2C1=O
inactive: [1]; at 1.2 µM 1% | [1]; at 3.7 µM 0% | [1]; at 11.0 µM 0% | [1]; at 33.0 µM 9% | [1]; at 100.0 µM 17% | [2]; at 1.2 µM 40% | [2]; at 3.7 µM 43% | [2]; at 11.0 µM 51% | [2]; at 33.0 µM 48% | [2]; at 100.0 µM 59% | [3]; at 1.2 µM -2% | [3]; at 3.7 µM 11% | [3]; at 11.0 µM 8% | [3]; at 33.0 µM 3% | [3]; at 100.0 µM 14% | [4]; at 1.2 µM 20% | [4]; at 3.7 µM 26% | [4]; [16] 14% | [4]; at 11.0 µM 13% | [4]; at 33.0 µM 22% | [4]; [17] 4% | [4]; at 50.0 µM 30.8% | [4]; at 100.0 µM 37% | [5]; at 1.2 µM 41% | [5]; at 3.7 µM 45% | [5]; [16] -16% | [5]; at 11.0 µM 46% | [5]; at 33.0 µM 55% | [5]; [17] 50% | [5]; at 50.0 µM -14.2%
